A selection follows.
aSyn UTR act – Activators via SNCA 5'UTR binding, MLPCN; alpha-synuclein 5'UTR reporter, activators screen; AID 1814, 2009; 7.1% of 300,000 active; activity score, % (tested at 7.5 µM), hits read low; in the data active = activity score below about -60%
Numbers without * were called inactive.

SMILES	aSyn UTR act
COC(=O)c1ccc2[nH]c3c(c2c1)CC(C)CC3 (configuration not stated)	-96*
CCOC(=O)Cc1c(C)nc2cc(-c3ccc(Cl)cc3)[nH]n2c1=O	-67*
O=C(Nc1nnc(C2CC2)s1)c1cccs1	-74*
Cc1cc2c(cc1C)CN(c1ccccc1)C2	-90*
Cc1nc(NC(=O)Nc2ccc(Cl)cc2)sc1C	-164*
CC(C)(C)c1cnnn1-c1ccc(NC(=O)c2ccc3c(c2)OCO3)cc1	-86*
COCC(C)NC(=O)c1noc2c1CCc1cc(OC)ccc1-2 (configuration not stated)	-133*
Cc1nc2c(-c3ccccc3)cnn2c(N2CCOCC2)c1C	-191*
NC(=O)COc1ccc2cc(-c3ccccc3)c(=O)oc2c1	-87*
Cc1nc(Nc2ccc3c(c2)OCCO3)c2c(C)c(C)sc2n1	-72*
C/C(=N\NC(=O)c1c(C)nc2ccccn12)c1ccco1	-139*
COc1cc(C=O)ccc1Oc1nnnn1-c1ccc(C(N)=O)cc1	-68*
COc1ccc(-n2nc(C(=O)NCC(=O)N3CCN(c4ccccc4)CC3)c3ccccc3c2=O)c(OC)c1	-78*
O=C(Nc1ccc(Nc2ccccc2)cc1)c1ccc(F)cc1	-75*
NS(=O)(=O)c1ccc(N/N=C/C=C/c2ccccc2[N+](=O)[O-])cc1	-177*
O=C(NCCc1nnc2ccccn12)c1cccs1	-67*
Cc1cc(N/C=C/C(=O)c2cccs2)ccc1F	-250*
CCCCN1CCc2c1nc1ccc(Br)cc1c2N	-65*
C/C(=N\OC(=O)Nc1ccccc1)c1ccc(C)cc1	-113*
O=C(NNC(=O)c1ccccc1OCc1ccccc1)c1ccccc1F	-85*
Cn1c(SCc2ccccc2)nnc1-c1cccs1	-147*
COc1ccc(/C(C#N)=C/c2ccccn2)cc1	-172*
Nc1cc2nn(-c3ccccc3)nc2cc1Cl	-157*
CCn1cc(Br)c(C(=O)Nc2ccc(F)c(Cl)c2)n1	-110*
Cc1ccnc(NC(=O)CCNC(=O)c2ccccc2Cl)c1	-103*
SMILES	aSyn UTR act
Cc1c(CCC(=O)N2CCC(C(=O)O)CC2)c(=O)oc2cc3oc4c(c3cc12)CCCC4	74
COc1ccc(NC(=O)Nc2ccc(Br)cn2)cc1OC	-69*
C/C(=N/N=C/c1ccc(N(C)C)cc1)c1ccccc1	-160*
CC(C)(C)c1ccc(S(=O)(=O)CCc2ccccn2)cc1	-96*
O=[N+]([O-])c1ccc(N/N=C/c2cccc(O)c2)cc1	-171*
COc1ccc2c(c1)O/C(=C\c1ccccc1C)C2=O	-131*
Cc1ccc(C(=O)CCNc2ccc(Br)cc2)o1	-99*
Cc1ccc(NC(=S)NC(=O)c2ccc(Br)o2)c(C)c1	-181*
O=C(NCCO)c1ccc2c3n(nc2c1)-c1ccccc1CO3	-105*
COc1ccc(C(NC(=O)c2cccnc2)c2cc(Cl)c3cccnc3c2O)cc1OC (configuration not stated)	76
Cn1c(SCc2ccc(Br)cc2)nnc1-c1ccccn1	-93*
CCN(CC(=O)NCc1ccc(F)cc1)C(=O)/C=C/c1ccc(S(=O)(=O)N(CC)CC)cc1	-79*
CC(C)c1cccc(C(C)C)c1NC(=O)CCl	-76*
Cc1nc2c(ccc3nc(NC(=O)c4ccc5c(c4)OCCO5)sc32)s1	-117*
O=C(Nc1ccccc1F)C(=O)Nc1cccc2ccccc12	-119*
COC(=O)Cc1csc(Nc2ccccc2Cl)n1	-86*
O=C1S/C(=C\c2ccc(N3CCOCC3)o2)C(=O)N1c1ccccc1	-96*
Nc1ccc2oc3ccccc3c2c1	-101*
CCC(=O)Nc1cc(C)c(NC(=O)c2ccccc2OC)cn1	-70*
COc1ccc(NS(=O)(=O)c2cc(C)ccc2C)cc1	-67*
CCCOc1ccc(-c2nc(N3CCN(C)CC3)c3ccccc3n2)cc1	-135*
COc1ccc(CCN2CCCC(CN(C)C(=O)c3cc(C)oc3C)C2)cc1 (configuration not stated)	-149*
CC(=O)Nc1ccc(Nc2nc(-c3cc4ccccc4oc3=O)cs2)cc1	-449*
O=[N+]([O-])c1cc(-c2ccc(C(=S)N3CCOCC3)o2)ccc1Cl	-72*
O=C(NCC1CCCO1)c1ccc(N2CCCCC2)nc1 (configuration not stated)	-83*
SMILES	aSyn UTR act
COc1ccc2oc(-c3ccc(C)c(NC(=O)CSc4ccc(Cl)cc4)c3)nc2c1	-133*
CNc1cnn(-c2ccc(C)cc2)c(=O)c1Cl	-86*
CCOc1ccc(-c2n[nH]c(C(=O)NN)c2C)cc1	-73*
N#CCCN/N=C(/Cc1nc2ccccc2[nH]1)c1ccc(Cl)cc1	-67*
Cc1nc2cc(NC(=O)Nc3nccs3)ccc2n1C	-99*
O=C1C=C(c2ccccc2)C[C@H](c2cccs2)[C@H]1n1nnc([N+](=O)[O-])n1	88
O=C(CSc1nnc(-c2cccnc2)o1)Nc1ccc(Br)cc1	-77*
Cc1csc(NC(=O)c2ccc(S(=O)(=O)N3CCCC3)cc2)n1	-62*
c1ccc(CC2CCN(C3=Nc4cccc5cccc3c45)CC2)cc1	-95*
COc1ccc(-n2c(C)cc(/C=C3\SC(=S)NC3=O)c2C)cc1	-152*
S=C(NCCc1ccccc1)Nc1ccccn1	-141*
O=C(/C=C/c1ccccc1O)c1ccc(Cl)cc1	-189*
CCn1cc(Br)c(C(=O)Nc2ccc(OC)cc2)n1	-118*
CN(C)c1ccc(NC(=O)c2ccc(Cn3cc([N+](=O)[O-])cn3)cc2)cc1	-73*
c1ccc(CSc2ccc(-c3cccnc3)nn2)nc1	-78*
O=C(Nc1cccc(Cl)c1)Nc1ccc2c(c1)OCO2	-159*
COc1ccc(N2C(=O)c3ccccc3NC2c2ccc(OC)c(CSc3ccccn3)c2)cc1 (configuration not stated)	-89*
O=C(Nc1ccc(F)cc1F)c1cccc(C(=O)Nc2ccc(F)cc2F)n1	87
N#C/C(=C\c1ccc(N2CCCCC2)o1)C(=O)Nc1cccc(Br)c1	-178*
Cc1ccc(NC(=O)c2ccoc2C)cc1C	-231*
O=C(Nc1ccc2c(c1)OCO2)c1ccc(Br)o1	-256*
CC(=O)Nc1ccc2nc(-c3ccccn3)[nH]c2c1	-158*
CC(=O)c1ccc(NC(=O)C2CC(=O)N(Cc3ccccc3)C2)cc1 (configuration not stated)	-129*
CN(C)c1ccc(N=Cc2nc(-c3ccccc3)oc2O)cc1	-95*
CCOc1ccc(NC(=O)c2ccc(CC)s2)c([N+](=O)[O-])c1	-168*
SMILES	aSyn UTR act
COc1ccc(Cn2c(C3CC3)nc3ccc(NC(=O)C4CC4)cc3c2=O)cc1	-280*
COc1cc(/C=N/NC(=O)c2ccncc2)ccc1OCC(=O)Nc1cccc([N+](=O)[O-])c1	-111*
Cc1ccc(C(=O)N/C(=C\c2ccc(-c3ccccc3[N+](=O)[O-])o2)C(=O)NCCCN2CCOCC2)cc1	71
Cc1ccc2nc(-c3cccnc3)oc2c1	-80*
Cc1[nH]n(-c2cccc(Cl)c2)c(=O)c1C=NCC(C)C	-168*
CCOC(=O)c1ccc(NC(=O)c2nn(CC)cc2Br)cc1	-94*
COc1ccc(NN=Nc2ccc([N+](=O)[O-])cc2)cc1	-240*
C[n+]1c(/C=C/c2ccc3c(c2)OCO3)ccc2ccccc21	-150*
O=C(CCCN1C(=O)/C(=C/c2ccc3c(c2)OCO3)SC1=S)Nc1cccc(C(=O)O)c1	73
Fc1ccc(-n2nnc(-c3ncc[nH]3)n2)cc1	-126*
Cc1ccc(OCc2cc(C(=O)N(C)CC3CCOCC3)no2)cc1C	-104*
Cc1cccc(NC(=O)Nc2ccc(Cl)cc2)n1	-99*
CC(/C=N/Nc1nnc(C)c(=O)[nH]1)=C\c1ccccc1	-97*
CN(C)c1cccc(C(=O)Nc2cccc(F)c2)c1	-175*
CC1CCN(S(=O)(=O)c2ccc(C(=O)Nc3ccccn3)cc2)CC1	-120*
Cc1ccc(NC(=O)Nc2cccnc2)cc1Cl	-111*
COc1ccc(-c2cc3ccc(OCC(N)=O)cc3oc2=O)cc1OC	-65*

Screens: PubChem, Broad Institute
